Assay outcomes: PubChem BioAssay, National Center for Advancing Translational Sciences (NCATS)
NPR1 antag: human Npr1 receptor antagonism. P16066. HEK293 hNpr1 GloSensor cGMP, ANP-stimulated luminescence. Potency, µM (top dose mostly 46.3 µM), inactives show at the top dose activity change, negative = inhibition, hits mostly inhibitors. 1.6% of 76,000 active. AID 1347048; calls by dose curve; note: nearly all actives have a fitted effect of over 60% in size
Target sequence (P16066 whole entry, looked up): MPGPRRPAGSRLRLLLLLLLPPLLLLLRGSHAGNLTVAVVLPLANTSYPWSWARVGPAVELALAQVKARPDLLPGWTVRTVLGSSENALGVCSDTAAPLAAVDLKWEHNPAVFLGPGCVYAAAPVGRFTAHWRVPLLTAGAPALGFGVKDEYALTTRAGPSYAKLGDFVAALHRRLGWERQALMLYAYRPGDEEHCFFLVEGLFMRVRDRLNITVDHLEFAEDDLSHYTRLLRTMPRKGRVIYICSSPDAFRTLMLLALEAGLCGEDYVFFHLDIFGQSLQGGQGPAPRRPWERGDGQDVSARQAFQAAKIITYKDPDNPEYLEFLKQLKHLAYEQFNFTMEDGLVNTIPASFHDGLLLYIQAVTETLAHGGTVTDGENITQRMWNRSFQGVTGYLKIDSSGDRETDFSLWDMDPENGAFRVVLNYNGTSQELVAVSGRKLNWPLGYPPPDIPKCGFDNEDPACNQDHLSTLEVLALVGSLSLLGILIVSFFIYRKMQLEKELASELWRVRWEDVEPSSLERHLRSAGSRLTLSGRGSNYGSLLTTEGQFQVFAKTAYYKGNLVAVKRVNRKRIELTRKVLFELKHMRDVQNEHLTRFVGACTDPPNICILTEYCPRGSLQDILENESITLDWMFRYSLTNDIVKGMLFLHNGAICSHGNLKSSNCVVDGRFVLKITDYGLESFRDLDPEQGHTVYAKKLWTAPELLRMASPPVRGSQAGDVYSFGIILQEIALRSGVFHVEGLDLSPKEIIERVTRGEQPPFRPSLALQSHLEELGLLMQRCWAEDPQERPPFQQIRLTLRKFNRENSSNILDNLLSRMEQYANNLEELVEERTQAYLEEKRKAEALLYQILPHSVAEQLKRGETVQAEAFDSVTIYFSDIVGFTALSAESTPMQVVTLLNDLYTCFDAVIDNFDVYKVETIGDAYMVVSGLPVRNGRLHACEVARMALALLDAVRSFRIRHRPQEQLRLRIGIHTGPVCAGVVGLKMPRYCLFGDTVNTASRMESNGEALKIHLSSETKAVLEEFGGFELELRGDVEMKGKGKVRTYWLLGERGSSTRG
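Compound pre-incubated 30 min at room temperature on GloSensor-loaded HEK293 cells stably carrying hNpr1 and the pGS-40F cGMP biosensor. Stimulation uses hNppA at 0.1 nM final; luminescence is taken at baseline and 20 min post-agonist.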
Luciferase inh: Photinus pyralis luciferase inhibition; P08659; 2.5% of 76,000 active; purified P. pyralis luciferase, luminescence, biochemical; Potency, µM (series often up to 115 µM), hits mostly inhibitors; AID 1347043; note: nearly all actives have a fitted effect of over 65% in size
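FLuc 10nM, D-luciferin 10uM, ATP 10uM, Mg acetate 10mM, Tris acetate pH 7.5, Tween/BSA; cpd qHTS; enzyme added last; CCD luminescence.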
HEK293 tox: kills HEK 293 cells | HEK 293 viability, ATP luminescence (CellTiter-Glo), 48-72 h | Potency, µM (top dose mostly 115 µM), without a hit: at the top dose activity change, negative = cytotoxicity, hits mostly inhibitors | 6.6% of 94,000 active; note: nearly all actives have a fitted effect of over 60% in size
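Pintool-delivered compounds were incubated with HEK 293 cells (250 cells/well) at 37 degree Celsius for 48 or 72 hr. ATP-dependent luminescence (CellTiter-Glo) then reported remaining viable cells.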
3T3 cytotox: cytotoxic compounds in NIH 3T3 cells. NIH 3T3 viability, CellTiter-Glo ATP luminescence, 48-72 h. Potency, µM (highest dose often 96.7 µM), without a hit: at the highest dose activity change, negative = cytotoxicity, usual class: inhibitors. 4.3% of 94,000 active. AID 1345082; note: nearly all actives have a fitted effect of over 55% in size
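Cytotoxicity was measured by CellTiter-Glo ATP luminescence after 48 or 72 h compound exposure at 37 °C. Mouse NIH 3T3 fibroblasts were seeded at 400 cells/well and dosed by 23 nL pin transfer.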
The depositor's hits bear a star; i = inactive; u = inconclusive; x = no result given; [ ] = another dose, or the depositor's remark. Shown are actives, neighbours in structure and some others; about 11% of the full set was active somewhere. Unless noted, calls come from the whole dose curve; as a rule, active = well fitted curve in the direction sought with a large enough effect; inconclusive = small, poorly fitted or top-dose-only effect, or another doubt; inactive = no such curve, though single readings can be large; an effect the other way counts as inactive or inconclusive. % is set by controls: 0 for no effect and ±100 for the full control effect; potency is the fitted concentration of half-maximal effect.

SMILES	NPR1 antag	Luciferase inh	HEK293 tox	3T3 cytotox
O=C(CCC(=O)n1ncc2c(Cl)cccc21)N1CCC(Cc2nc(C3CCOCC3)no2)CC1	13µM*	i	u	-15%
O=C(Nc1ccc(Cl)cc1Cl)c1cc2cccnn2n1	2.2µM*	0.32µM*	u	u
O=C(Nc1ccncn1)[C@@H]1C[C@@H](c2ccc(F)cc2)N(Cc2ccccc2)C1	-18%[70.6 µM]	i	100µM*	79µM*
CC1=C[C@@H](CNS(C)(=O)=O)[C@H](C(C)C)C[C@H]1Cc1nc2ccc(Cl)cc2[nH]1	u	i	100µM*	u
Cc1ccc(C(=O)N(CC(C)C)CC2CN(C(=O)c3ccc(Cl)c(Cl)c3)CCO2)cc1 (stereo not drawn)	-13%	i	45µM*	u
CC1(CCCCc2ccccc2)COc2ccc(C(=O)NCc3ccncc3)cc2N1 (stereo not drawn)	u	i	89µM*	u
COc1cccc(Nc2ncc3c(n2)C(C)(C(=O)NC2CCOCC2)CC3)c1 (stereo not drawn)	-5%[70.6 µM]	i	89µM*	40µM*
Cc1nc(-c2cccc(Cl)c2)n(CC(=O)Nc2ccc(F)cc2)c(=O)c1CCO	-4%	i	40µM*	u
CC(C)CN(Cc1cccnc1)C1CN(C(=O)NCc2ccccc2)C1	-3%	i	0%	-17%
O=C(NCc1ccc(Cl)cc1)c1ccc2nnc(-c3ccc(Cl)cc3Cl)n2c1	x	x	u	32µM*
CCc1nn(-c2ccc(F)cc2)c(Oc2ccccc2)c1CCC(=O)NCC1CCCO1 (stereo not drawn)	u	i	40µM*	32µM*
COCCNC(=O)c1cc(-c2cccc(C(F)(F)F)c2)c2cccn2n1	x	x	32µM*	u
O=C1NCCCCCN(C(=O)CCCc2ccccc2)[C@H]2CCCC[C@@H]12	-8%	i	-28%	u
Cn1ccnc1-c1cn(Cc2scnc2-c2ccccc2)nn1	-2%	i	i	-14%
COc1ccccc1-c1noc(-c2nc(-c3ccc4c(c3)OCO4)no2)n1	2%	i	-7%	-11%
Cc1ccc(CNC(=O)N2CCCC(Cc3noc(-c4cnccn4)n3)C2)cc1 (stereo not drawn)	15%	i	3%	-12%
O=C(C1CCN(c2nccc(Nc3ccccc3Cl)n2)CC1)N1CCC(c2ccccc2)CC1	x	x	32µM*	40µM*
COc1ccc(CC(=O)N[C@H](C)c2onc(-c3cccnc3)c2C(=O)O)cc1	-2%[70.6 µM]	i	1%[172 µM]	-12%[174 µM]
Cc1nn(-c2ccccc2)c2c1C(C(C)C)N(C1CCN(C(=O)c3ccncc3)C1)C2=O (stereo not drawn)	x	x	u	-18%
COc1ccc(OC2CN(Cc3ccc(NC(C)=O)cc3)C2)cc1	x	x	u	-14%
O=C(c1ccc(C2CCNC2)cc1)N(Cc1ccccc1)CC1CCC1 (stereo not drawn)	-4%	i	25µM*	u
CN(C)c1nccnc1OC1CCN(C(=O)CCCc2ccccc2)C1 (stereo not drawn)	1%	u	79µM*	-11%
O=S(=O)(NCCc1noc(-c2ccccc2)n1)c1ccc(Cl)cc1	u	i	40µM*	28µM*
CC(C)CNC(=O)c1ccc2c(c1)NC(C)(COc1ccc3[nH]ccc3c1)CO2 (stereo not drawn)	-17%[70.6 µM]	i	u	89µM*
COC(=O)[C@@H]1Cc2c([nH]c3ccccc23)[C@H]2C[C@@H](NCc3cccs3)C[C@@H](c3ccc(F)cc3)N21	0%	i	u	79µM*
COCCCNC(=O)c1cc2c(=O)[nH]c(C)cn2n1	4%	u	3%	i
O=C(NC1CCN(c2cc(-c3ccc(F)cc3)[nH]n2)C1)c1ccccc1 (stereo not drawn)	-14%	i	u	u
O=C1NCC2(CCN(C(=O)c3ccccc3)CC2)Oc2ccccc21	3%[70.6 µM]	i	0%[172 µM]	0%[138 µM]
CC1(C)[C@H](Cc2cc(CN3CCOCC3)on2)C[C@@H]1NS(C)(=O)=O	-4%[70.6 µM]	i	-1%[172 µM]	-3%[174 µM]
O=C1NC(=NC2CCCCC2)C2(CCN([S+](=O)([O-])c3ccccc3)C2)N1c1cc(F)cc(F)c1 (stereo not drawn)	x	x	-17%	-21%
